# Data from PubChem BioAssay.
# Activity calls are given as the source filed them.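 How the source made its calls, unless noted: active means compounds giving at least 50% inhibition in the cell-based MKP-3 phosphatase rescue imaging test; inactive means the rest.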
# Assays:
# [1] = endothelial E-selectin expression blockers – imaging, HUVEC, immunofluorescence, MLSMR starter and 10KST1 sets, primary screen (AID 487;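 active means visually confirmed hit in the image check and inhibition above 20%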;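 on inhibition: signal is fraction of cell area covered by stained E-selectin grains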;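 on nuclei count: 100% = median nuclei count of all wells on the same plate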); conditions: HUVEC TNFalpha-induced E-selectin immunofluorescence imaging, at 2 µM; inhibition: stronger effect = higher value; nuclei count: measured here: cell number, toxicity
# [2] = Primary imaging screen for DUSP6 inhibitors that restore phospho-Erk in transfected HeLa cells, chemical complementation (AID 609); conditions: HeLa MKP-3 transfected, phospho-Erk imaging KS statistic, at 10 µM, cells stimulated with TPA for 15 min;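 on inhibition: phospho-Erk level distribution per well compared with pooled transfected vehicle control wells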
# [3] = biological target: Dual specificity protein phosphatase 6 (Homo sapiens) (UniProt Q16828); test: as above; conditions: HeLa MKP-3 transfected, phospho-Erk imaging KS statistic; at 10 µM; stronger effect = higher value; cells stimulated with TPA for 15 min
# Sequence of Dual specificity protein phosphatase 6 (Homo sapiens) (Q16828 whole entry, looked up): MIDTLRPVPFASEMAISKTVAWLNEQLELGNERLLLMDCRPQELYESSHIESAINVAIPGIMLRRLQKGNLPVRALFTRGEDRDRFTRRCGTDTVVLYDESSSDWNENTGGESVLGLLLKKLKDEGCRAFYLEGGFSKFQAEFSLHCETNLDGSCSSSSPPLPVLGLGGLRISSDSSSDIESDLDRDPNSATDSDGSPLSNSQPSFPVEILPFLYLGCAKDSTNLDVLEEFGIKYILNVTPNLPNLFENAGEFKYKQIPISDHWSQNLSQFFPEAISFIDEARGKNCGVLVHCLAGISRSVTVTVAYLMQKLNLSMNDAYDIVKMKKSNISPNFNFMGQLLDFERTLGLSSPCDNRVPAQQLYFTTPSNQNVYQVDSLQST
# [4] = biological target: Voltage-gated potassium channel subunit beta-2 (Rattus norvegicus) (UniProt P62483); test: inhibitors of rat Kvbeta2 reductase activity – biochemical, NADPH fluorescence, primary screen (AID 622;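 active means fluorescence slope higher than the sample average by over 3 SD, cut at about -0.22 in these data, passing the limit was not always enough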;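 further: slope of raw intensity against log time taken from 70 to 1610 s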); conditions: recombinant KvBeta, 4-cyanobenzaldehyde reduction, at 10 µM, stronger effect = higher value
# Sequence of Voltage-gated potassium channel subunit beta-2 (Rattus norvegicus) (P62483 whole entry, looked up): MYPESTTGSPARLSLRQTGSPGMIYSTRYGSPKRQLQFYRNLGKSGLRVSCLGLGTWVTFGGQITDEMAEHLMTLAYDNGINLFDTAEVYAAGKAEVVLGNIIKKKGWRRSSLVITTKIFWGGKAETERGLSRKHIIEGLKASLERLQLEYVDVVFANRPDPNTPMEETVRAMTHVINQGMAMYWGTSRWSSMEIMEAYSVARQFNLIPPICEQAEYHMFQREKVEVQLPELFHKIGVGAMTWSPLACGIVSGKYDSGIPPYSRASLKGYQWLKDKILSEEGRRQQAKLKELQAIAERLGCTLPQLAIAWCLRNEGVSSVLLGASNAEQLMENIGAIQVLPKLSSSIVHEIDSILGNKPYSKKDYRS
# [5] = biological target: Voltage-gated potassium channel subunit beta-2 (Rattus norvegicus) (UniProt P62483); test: enhancers of rat Kvbeta2 NADPH turnover – biochemical, NADPH fluorescence, primary screen (AID 623;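 active means NADPH fluorescence slope more negative than the mean of all samples by about 3 SD, 99.7% confidence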;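 further: fluorescence intensity change per second fitted from 20 to 320 s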); conditions: Recombinant KvBeta, NADPH fluorescence decrease slope, 10 min; at 10 µM; stronger effect = lower value
# [6] = biological target: Muscarinic acetylcholine receptor M4 (Homo sapiens) (UniProt P08173); test: M4-linked GIRK flux change, two-sided – cell-based, HEK293 M4/GIRK, thallium flux, BTC-AM, M4 allosteric agonist project, primary screen (AID 625;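 active means fluorescence slope after compound addition differing from the mean of all tested samples at 99.7% confidence, mostly higher but some lower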;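 further: thallium influx through GIRK channels coupled to M4 in HEK293 cells with BTC-AM dye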); conditions: at 10 µM, actives lie on both sides
# Sequence of Muscarinic acetylcholine receptor M4 (Homo sapiens) (P08173 whole entry, looked up): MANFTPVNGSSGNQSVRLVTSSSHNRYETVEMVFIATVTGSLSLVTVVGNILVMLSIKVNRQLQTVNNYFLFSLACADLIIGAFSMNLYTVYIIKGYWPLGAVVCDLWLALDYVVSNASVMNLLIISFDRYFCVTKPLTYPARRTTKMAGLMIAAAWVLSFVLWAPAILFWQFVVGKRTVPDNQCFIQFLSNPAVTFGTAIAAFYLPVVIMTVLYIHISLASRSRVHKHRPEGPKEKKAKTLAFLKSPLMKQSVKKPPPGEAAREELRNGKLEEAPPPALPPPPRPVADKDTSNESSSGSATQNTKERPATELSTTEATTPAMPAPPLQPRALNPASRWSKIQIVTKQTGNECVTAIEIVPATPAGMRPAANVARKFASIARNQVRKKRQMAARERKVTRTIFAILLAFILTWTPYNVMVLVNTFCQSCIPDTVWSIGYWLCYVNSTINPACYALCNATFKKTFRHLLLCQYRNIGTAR
# [7] = inhibitors of larval lipid processing in zebrafish, primary screen, whole organism, PED6 fluorescence, gall bladder and intestine (AID 686;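 active means a full or partial loss of lipid-probe fluorescence in the fish gall bladder, intestine or both, judged by eye; inactive means no fluorescence loss, or compound toxic to the fish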;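 further: larvae 5 to 7 days old with five fish per well; signal comes from phospholipase A2 cleavage of quenched PED6 carried via bile; overnight exposure to compound and PED6 before scoring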); conditions: Zebrafish larvae PED6 lipid processing, fluorescence scoring; screened at 20 µM (by protocol)
# [8] = loss of swimming-algae plug formation – whole organism, Chlamydomonas reinhardtii, WT vs cilia-less mutant, absorbance, 96-well, primary screen (AID 463189;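 active means inhibition at or above 50% relative to wild type and mutant plate controls; inactive means inhibition below 50%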;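 further: 0% = wild type cc124 cells in DMSO and 100% = ciliumless bld1 mutant cells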); conditions: Chlamydomonas reinhardtii gravitaxis, OD600 absorbance, 2 days; at 10 µM; stronger effect = higher value
# [9] = measured here: cell density z-score
# [10] = measured here: nuclear c-Myc green intensity z-score
# [11] = measured here: nuclear pErk red intensity z-score, stronger effect = higher value
SMILES,inhibition [1],nuclei count [1] [%],"z-score [2, 9]","z-score [2, 10]","z-score [2, 11]",inhibition [3],fluorescence slope [4],NADPH fluorescence slope [5],fluorescence slope [6],outcome [7],inhibition [8]
O=C(NC1CCCCC1)[C@H](O)[C@@H](O)C(=O)NC1CCCCC1,-94% (inactive),140,-1.12,0.563,0.453,5.57% (inactive),-0.381 (inactive),-4.7e-05 (inactive),0.00717 (inactive),inactive,-2.73% (inactive)
CN(CCOC(=O)c1cccc(Br)c1)C(C)(C)C,-47% (inactive),134,-0.456,0.868,2.16,7.48% (inactive),-0.405 (inactive),-4e-05 (inactive),0.00522 (inactive),inactive,30.2% (inactive)
CC1(C)CC(=O)C(C2=NC(C)(C)Cc3ccccc32)=C(O)C1,-46.3% (inactive),99.8,-0.0371,0.246,-0.668,15.1% (inactive),-0.435 (inactive),3.9e-06 (inactive),0.00539 (inactive),inactive,-9.43% (inactive)
NC(=O)c1ccccc1OCCOCCOCCOc1ccccc1C(N)=O,-40% (inactive),141,0.988,0.573,-0.494,3.66% (inactive),-0.379 (inactive),-3.2e-05 (inactive),0.00555 (inactive),inactive,21.6% (inactive)
Cc1cc(C)n(C(=O)CNC(=O)c2ccc3c(c2)OCCO3)n1,-96.3% (inactive),162,1.78,-0.668,-1.28,18.9% (inactive),-0.374 (inactive),-5.5e-05 (inactive),0.00504 (inactive),inactive,12.4% (inactive)
CCC(=O)Oc1oc(-c2ccccc2)nc1C=Nc1ccccc1OC,-41.7% (inactive),161,0.687,0.248,1.48,9.39% (inactive),-0.381 (inactive),-4.4e-05 (inactive),0.00681 (inactive),inactive,10.5% (inactive)
CCCCCOc1ccc(Cl)cc1CN1CCOCC1,-77.3% (inactive),110,-0.264,0.0743,-0.781,11.3% (inactive),-0.434 (inactive),-2.1e-05 (inactive),0.00599 (inactive),inactive,126% (active)
CCOC(=O)c1cc(CC)sc1NC(=O)C1CC1,5.7% (inactive),151,0.13,-0.277,0.203,1.75% (inactive),-0.369 (inactive),-6.8e-05 (inactive),0.0058 (inactive),inactive,-9.3% (inactive)
O=C(Oc1ccccc1)c1c(Cl)cccc1P(=O)(O)O,-22.4% (inactive),146,-1.16,0.0504,-1.03,-0.159% (inactive),-0.396 (inactive),-2.5e-05 (inactive),0.00459 (inactive),inactive,-7.77% (inactive)
COc1cccc(C(=O)NCC(=O)n2nc(C)cc2C)c1,-70.4% (inactive),88.5,0.974,0.517,-1.04,15.1% (inactive),-0.462 (inactive),-4.4e-05 (inactive),0.00505 (inactive),inactive,36% (inactive)
COc1ccc(C(=O)NCC(=O)n2nc(C)cc2C)cc1OC,-38.7% (inactive),95.9,-0.145,0.45,-1.73,3.66% (inactive),-0.415 (inactive),-1.8e-05 (inactive),0.00491 (inactive),inactive,-5.61% (inactive)
O=P(Cc1nnco1)(c1ccccc1)c1ccccc1,0.9% (inactive),176,0.578,-1.79,0.749,-3.98% (inactive),-0.431 (inactive),-5.1e-05 (inactive),0.00527 (inactive),inactive,-3.84% (inactive)
CCCc1nnc(SCc2ccc(OCC)cc2)n1N,-86% (inactive),147,-0.133,1.35,1.37,7.48% (inactive),-0.421 (inactive),-1.6e-05 (inactive),0.00481 (inactive),inactive,28.9% (inactive)
Cc1c(C(=O)O)sc(=S)n1-c1ccccc1,-33.5% (inactive),141,0.701,-0.0654,0.165,20.8% (inactive),-0.372 (inactive),-3.1e-05 (inactive),0.0076 (inactive),inactive,12.3% (inactive)
O=C(Oc1oc(-c2ccco2)nc1C=Nc1ccccc1)c1ccoc1,-72% (inactive),165,1.16,-0.161,0.106,15.1% (inactive),-0.402 (inactive),-4.5e-05 (inactive),0.00635 (inactive),inactive,8.33% (inactive)
Cc1cccc(OCC(=O)NCC(=O)n2nc(C)cc2C)c1,-106% (inactive),146,-0.336,0.0922,0.78,-7.79% (inactive),-0.413 (inactive),-9.5e-06 (inactive),0.00436 (inactive),inactive,16.2% (inactive)
Cc1cc(C)n(C(=O)CNC(=O)c2cccs2)n1,-109% (inactive),182,0.591,-1.67,-0.663,7.48% (inactive),-0.404 (inactive),-3.1e-05 (inactive),0.00505 (inactive),inactive,16.6% (inactive)
Cc1cc(N/C=C/C(=O)c2cccc3ccccc23)no1,-51% (inactive),95.6,-0.324,0.59,-0.55,13.2% (inactive),-0.396 (inactive),-2.3e-06 (inactive),0.00616 (inactive),inactive,-11.1% (inactive)
COCCN(Cc1ccccc1)P(=O)(O)c1ccccc1OCC(=O)O,-21.2% (inactive),151,1.19,-1.67,0.944,15.1% (inactive),-0.446 (inactive),-4.4e-05 (inactive),0.00543 (inactive),inactive,19.2% (inactive)
CC(C)CCOc1ccc(Cl)cc1CN1CCOCC1,-12.9% (inactive),146,-1.08,-0.136,-0.739,-3.98% (inactive),-0.378 (inactive),-7.1e-06 (inactive),0.00465 (inactive),inactive; toxic,106% (active)
CC(=O)Oc1oc(-c2ccccc2)nc1/C=N/c1ccccn1,-20.4% (inactive),147,-0.443,1.34,0.905,7.48% (inactive),-0.383 (inactive),-5.8e-05 (inactive),0.00577 (inactive),inactive,-3.91% (inactive)
CC1(c2cnc(Nc3ccccc3)s2)CCC(=O)O1 (stereo not drawn),-192% (inactive),138,0.619,-0.905,-1.23,24.7% (inactive),-0.359 (inactive),1.9e-06 (inactive),0.00609 (inactive),active; weak signal in gallbladder only,9.89% (inactive)
O=C(NCCO)C1(c2ccccc2)CCCC1,-0.2% (inactive),87.4,-1.49,2.28,-1.5,20.8% (inactive),-0.406 (inactive),-8.2e-06 (inactive),0.00732 (inactive),inactive,-4.89% (inactive)
CC(C)(C#N)C(C)(C)c1nn[nH]n1,-15.5% (inactive),72.6,1.29,-0.296,-0.013,13.2% (inactive),-0.468 (inactive),-2.9e-05 (inactive),0.00499 (inactive),inactive,20% (inactive)
C=C(Br)CN1CCN(CC(=C)Br)CC1,-179% (inactive),175,2.33,-0.834,-0.983,17% (inactive),-0.428 (inactive),-2.9e-05 (inactive),0.00828 (inactive),inactive,5.24% (inactive)
COc1cccc(N2CCN(c3ncnc4c3[nH]c3ccccc34)CC2C)c1 (stereo not drawn),72.8% (inactive),102,-0.905,-0.691,2.95,-7.93% (inactive),-0.41 (inactive),-8e-06 (inactive),0.00483 (inactive),inactive,57% (active)
O=c1/c(=C/c2ccccn2)sc2n1CN(c1ccccc1)CN=2,15.3% (inactive),137,0.878,0.58,-0.986,34.2% (inactive),-0.4 (inactive),-4.8e-05 (inactive),0.00773 (inactive),inactive,32% (inactive)
COc1cccc(C(=O)OCCN(C)C(C)(C)C)c1,-23.7% (inactive),128,0.369,1.71,-0.0558,17% (inactive),-0.414 (inactive),-3.4e-05 (inactive),0.00557 (inactive),inactive,31.9% (inactive)
